Data: PubChem BioAssay (Tox21)
Records with an inconclusive call do not appear. Activity calls are given as the source filed them. Unless noted, the call rests on the fitted dose curve; in most records, active means well fitted curve in the direction sought with a large enough effect in the repeat runs; inconclusive means weak or mixed curves; inactive means no such curve, though single readings can be large; an effect the other way counts as inactive or inconclusive.

What was measured:
[1] = qHTS assay to test for compound auto fluorescence at 535 nm (green) in HEK293 cells (AID 720680)
[2] = qHTS assay to test for compound auto fluorescence at 460 nm (blue) in HEK293 cell free culture (AID 720681)
In short: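 Compounds were added to cell-free DMEM with 10% FBS and fluorescence read directly. The blue channel used 405 nm excitation and 460 nm emission, with triamterene as the reference fluorophore.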

[3] = qHTS assay to test for compound auto fluorescence at 535 nm (green) in HEK293 cell free culture (AID 720682)
In short: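 Steps: dispense DMEM/10% FBS into empty wells; pin in compound or DMSO; measure fluorescence at 485/535 nm. Values are fluorescein equivalents.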

[4] = qHTS assay to test for compound auto fluorescence at 590 nm (red) in HEK293 cell free culture (AID 720683)
In short: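 Cell-free wells of DMEM with 10% FBS received compound, and intrinsic fluorescence was read at excitation/emission 540/590 nm. Values expressed as equivalence to Rose Bengal sodium.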

[5] = qHTS assay to test for compound auto fluorescence at 590 nm (red) in HepG2 cell free culture (AID 720684)
In short: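 Compounds are added to culture medium (MEM, 10% FBS) lacking cells, then fluorescence is read at excitation 540 nm, emission 590 nm, with Rose Bengal sodium as the equivalency standard.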

[6] = qHTS assay to test for compound auto fluorescence at 535 nm (green) in HepG2 cell free culture (AID 720686)
[7] = qHTS assay to test for compound auto fluorescence at 460 nm (blue) in HepG2 cells (AID 720687)
In short: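 HepG2 cells in MEM with 10% FBS, attached overnight at 37 C, were exposed to compound or DMSO for 1 hr at 37 C, 5% CO2. Blue fluorescence was read at 405/460 nm, with triamterene as reference fluorophore.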

[8] = qHTS assay to identify small molecule antagonists of the glucocorticoid receptor (GR) signaling pathway - cell viability counter screen (AID 720693); further: nearly all actives have a fitted effect of over 55% in size
[9] = qHTS assay for identifying genotoxic compounds that show differential cytotoxicity against isogenic chicken DT40 cell lines with known DNA damage response pathways - wild type cell line (AID 743012); further: nearly all actives have a fitted effect of over 60% in size; further: potency means the concentration at half of the fitted maximal effect
In short: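 Cells (DT40 wild type, 300/well) are treated with DMSO-dissolved compounds after a ~0.5 h pre-incubation and kept 40 h at 37 C/5% CO2. Viability is then measured by CellTiter-Glo luminescence following 30 min at room temperature.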

[10] = qHTS assay for identifying genotoxic compounds that show differential cytotoxicity against isogenic chicken DT40 cell lines with known DNA damage response pathways - Rev3 mutant cell line (AID 743014); further: nearly all actives have a fitted effect of over 55% in size; further: potency means the concentration at half of the fitted maximal effect
[11] = qHTS assay for identifying genotoxic compounds that show differential cytotoxicity against isogenic chicken DT40 cell lines with known DNA damage response pathways - Rad54/Ku70 mutant cell line (AID 743015); further: nearly all actives have a fitted effect of over 60% in size; further: potency means the concentration at half of the fitted maximal effect
[12] = qHTS assay to identify small molecule antagonists of the androgen receptor (AR) signaling pathway - cell viability counter screen (AID 743033; further: nearly all actives have a fitted effect of over 45% in size)
[13] = molecular target: Androgen receptor (Homo sapiens) (UniProt P10275); assay: qHTS assay to identify small molecule antagonists of the androgen receptor (AR) signaling pathway (AID 743035; active means well fitted inhibition curve with a large enough effect in the signal ratio in the repeat runs, not every such curve was filed as active; the % refers to the signal ratio; further: potency means the concentration at half of the fitted maximal effect)
Sequence of Androgen receptor (Homo sapiens) (P10275 whole entry, looked up): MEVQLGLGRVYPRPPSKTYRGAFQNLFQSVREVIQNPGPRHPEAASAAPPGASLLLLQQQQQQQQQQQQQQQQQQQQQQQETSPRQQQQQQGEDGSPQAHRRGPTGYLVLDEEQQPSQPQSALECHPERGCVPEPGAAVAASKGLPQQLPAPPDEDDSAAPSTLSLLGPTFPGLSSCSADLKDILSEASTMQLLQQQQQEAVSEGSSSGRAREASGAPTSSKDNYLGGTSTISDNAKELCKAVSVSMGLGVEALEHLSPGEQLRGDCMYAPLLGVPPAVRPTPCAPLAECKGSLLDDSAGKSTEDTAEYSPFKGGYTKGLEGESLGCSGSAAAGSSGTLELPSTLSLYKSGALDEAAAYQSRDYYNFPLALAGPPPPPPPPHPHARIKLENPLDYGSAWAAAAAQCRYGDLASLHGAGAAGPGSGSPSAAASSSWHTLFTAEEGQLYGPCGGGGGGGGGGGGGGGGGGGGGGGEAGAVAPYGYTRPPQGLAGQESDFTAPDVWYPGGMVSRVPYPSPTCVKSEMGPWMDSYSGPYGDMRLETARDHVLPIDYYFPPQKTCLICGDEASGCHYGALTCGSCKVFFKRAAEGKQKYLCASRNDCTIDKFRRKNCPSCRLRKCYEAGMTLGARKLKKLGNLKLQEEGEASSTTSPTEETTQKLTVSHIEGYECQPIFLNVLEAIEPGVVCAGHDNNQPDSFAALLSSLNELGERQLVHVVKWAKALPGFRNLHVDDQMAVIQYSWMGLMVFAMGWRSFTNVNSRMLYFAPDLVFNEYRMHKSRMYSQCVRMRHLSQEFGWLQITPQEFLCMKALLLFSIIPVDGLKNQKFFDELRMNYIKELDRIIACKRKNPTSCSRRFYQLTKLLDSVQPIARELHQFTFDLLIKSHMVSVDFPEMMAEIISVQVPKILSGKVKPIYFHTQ
In short: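 Antagonism is scored as loss of R1881-driven beta-lactamase reporter expression in HEK293 cells carrying the reporter under a UAS element, after 16 h co-treatment at 37C and a 2 h room-temperature FRET substrate read.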

[14] = molecular target: Androgen receptor (Homo sapiens) (UniProt P10275); assay: qHTS assay to identify small molecule agonists of the androgen receptor (AR) signaling pathway (AID 743036; active means well fitted activation curve with a large enough effect in the signal ratio in the repeat runs, with a control signal flat, not every such curve was filed as active; the % refers to the signal ratio)
In short: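 Reporter line: GeneBLAzer AR-UAS-bla-GripTite (HEK293). Steps: plate cells, 4 h rest, add compounds, 16 h at 37C, add LiveBLAzer B/G substrate, 2 h at RT, read fluorescence.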

[15] = molecular target: Androgen receptor (Homo sapiens) (UniProt P10275); assay: qHTS assay to identify small molecule agonists of the androgen receptor (AR) signaling pathway using the MDA cell line (AID 743040; further: nearly all actives have a fitted effect of over 20% in size)
In short: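 Human breast carcinoma MDA-kb2 reporter cells (MMTV-luc, AR/GR elements) were treated for 16 h at 37C in 0% CO2 following a 5 h settling period. Signal was quantified by ONE-Glo luminescence.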

[16] = qHTS assay to identify small molecule antagonists of the androgen receptor (AR) signaling pathway using the MDA cell line - cell viability counter screen (AID 743041; further: nearly all actives have a fitted effect of over 45% in size)
In short: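 Same-well cytotoxicity was assessed by CellTiter-Fluor in MDA-kb2 AR-luc cells after 16 h of compound treatment under R1881 agonism.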

[17] = qHTS assay to test for compound auto fluorescence at 460 nm (blue) in HepG2 cell free culture (AID 720685)
In short: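 Compound (23 nL) or DMSO pinned into cell-free MEM with 10% FBS; blue fluorescence read at 405/460 nm excitation/emission, expressed as auto-fluorescence equivalency to triamterene.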

[18] = molecular target: Glucocorticoid receptor (Homo sapiens) (UniProt P04150); assay: qHTS assay to identify small molecule agonists of the glucocorticoid receptor (GR) signaling pathway (AID 720691; active means well fitted activation curve with a large enough effect in the signal ratio in the repeat runs, not every such curve was filed as active; the % refers to the signal ratio)
Sequence of Glucocorticoid receptor (Homo sapiens) (P04150 whole entry, looked up): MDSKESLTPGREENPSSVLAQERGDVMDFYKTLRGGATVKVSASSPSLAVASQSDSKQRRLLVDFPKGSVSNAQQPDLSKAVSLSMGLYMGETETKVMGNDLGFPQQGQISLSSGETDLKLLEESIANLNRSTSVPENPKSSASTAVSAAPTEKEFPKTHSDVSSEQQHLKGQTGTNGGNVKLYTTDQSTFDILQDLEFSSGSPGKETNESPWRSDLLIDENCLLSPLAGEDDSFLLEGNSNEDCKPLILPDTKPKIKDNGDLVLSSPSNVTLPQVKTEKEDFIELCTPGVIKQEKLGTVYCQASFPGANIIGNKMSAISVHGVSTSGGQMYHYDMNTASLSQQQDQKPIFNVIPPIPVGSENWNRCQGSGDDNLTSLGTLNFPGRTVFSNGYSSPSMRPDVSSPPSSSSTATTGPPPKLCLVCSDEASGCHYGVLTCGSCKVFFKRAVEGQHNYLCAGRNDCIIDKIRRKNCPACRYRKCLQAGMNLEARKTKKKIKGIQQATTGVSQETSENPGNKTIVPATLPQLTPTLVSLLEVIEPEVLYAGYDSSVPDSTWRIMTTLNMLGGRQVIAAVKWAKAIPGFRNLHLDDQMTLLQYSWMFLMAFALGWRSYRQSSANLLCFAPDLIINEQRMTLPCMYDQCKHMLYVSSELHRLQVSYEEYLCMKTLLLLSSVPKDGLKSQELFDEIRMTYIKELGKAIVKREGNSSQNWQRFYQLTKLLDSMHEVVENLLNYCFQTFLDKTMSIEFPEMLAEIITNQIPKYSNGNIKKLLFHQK
In short: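 Agonist mode in a HeLa line carrying a GRE-controlled beta-lactamase reporter. Compounds act for 18 h at 37 C before a 2 h room-temperature FRET substrate step and fluorescence reading.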

[19] = molecular target: Glucocorticoid receptor (Homo sapiens) (UniProt P04150); assay: qHTS assay to identify small molecule antagonists of the glucocorticoid receptor (GR) signaling pathway (AID 720692; active means well fitted inhibition curve with a large enough effect in the signal ratio in the repeat runs, not every such curve was filed as active; the % refers to the signal ratio)
In short: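 Cells plated, rested 4 h at 37 C/5% CO2; compounds in DMSO pin-transferred; dexamethasone added to 5 nM final; 18 h at 37 C; B/G FRET substrate added, 2 h room temperature; fluorescence measured.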

[20] = molecular target: Androgen receptor (Homo sapiens) (UniProt P10275); assay: qHTS assay to identify small molecule antagonists of the androgen receptor (AR) signaling pathway using the MDA cell line (AID 743042; further: nearly all actives have a fitted effect of over 55% in size)
In short: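 MDA-kb2 breast carcinoma cells carrying MMTV-luciferase (AR/GR responsive) were co-treated with compounds and the agonist R1881 for 16 h at 37C. Inhibition read as ONE-Glo luminescence; CellTiter-Fluor fluorescence measured in parallel for cytotoxicity.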
On the % scale 0 is the no-effect control and ±100 the full control effect.

CCC(C)N(C)C(=O)c1cc2ccccc2c(-c2ccccc2Cl)n1 (configuration not stated)
active: Potency [9] 15.7 µM | Potency [10] 14 µM | Potency [11] 14 µM | Potency [13] 28.2 µM
inactive: outcome [1] | Potency [2] | outcome [3] | outcome [4] | outcome [5] | outcome [6] | Potency [7] | Potency [8] | Potency [12] | outcome [14] | Potency [15] | Potency [16]

Cc1ccc(C)o1
inactive: outcome [1] | Potency [2] | outcome [3] | outcome [4] | Potency [17] | Potency [7] | Potency [18] | Potency [8] | Potency [9] | Potency [10] | Potency [11] | Potency [12] | Potency [16]

Cc1cccc(OCCOc2cccc(C)c2)c1
inactive: outcome [1] | Potency [2] | outcome [3] | outcome [4] | Potency [17] | outcome [6] | Potency [7] | Potency [18] | Potency [19] | Potency [8] | Potency [9] | Potency [12] | Potency [16]

CCCCc1cc2ccccc2c(OCCN(C)C)n1
active: Potency [9] 6.39 µM | Potency [10] 9.02 µM
inactive: fluorescence, % of fluorescein [1] -0.0691% [at 18.6 µM] | fluorescence, % of fluorescent control [2] -0.0502% [at 18.6 µM] | activity change [3] -0.13% [at 18.6 µM] | fluorescence, % of fluorescent control [4] 0.0019% [at 18.6 µM] | fluorescence, % of Rose Bengal [5] 0.586% [at 18.6 µM] | fluorescence, % of fluorescein control [6] 0.0394% [at 18.6 µM] | fluorescence, % of fluorescent control [7] -0.0043% [at 18.6 µM] | Potency [8] | Potency [12] | Potency [16]

CC(=O)/C(C)=C/C1C(C)=CCCC1(C)C (configuration not stated)
inactive: outcome [1] | Potency [2] | outcome [3] | outcome [4] | Potency [17] | outcome [6] | Potency [7] | Potency [18] | Potency [19] | Potency [8] | Potency [9] | Potency [11] | Potency [12] | Potency [16]

CCCCCCCCCCCCCCCCCBr
inactive: fluorescence, % of fluorescein [1] 0.0114% [at 18.6 µM] | fluorescence, % of fluorescent control [2] -0.0559% [at 18.6 µM] | activity change [3] -0.0304% [at 18.6 µM] | fluorescence, % of fluorescent control [4] -0.288% [at 18.6 µM] | fluorescence, % of fluorescent control [17] 0.0584% [at 18.6 µM] | fluorescence, % of fluorescein control [6] 0.134% [at 18.6 µM] | Potency [8] | Potency [9] | Potency [10] | Potency [11] | Potency [12] | Potency [16]

COc1ccc([C@@H]2Sc3ccccc3N(CCN(C)C)C(=O)[C@@H]2OC(C)=O)cc1
inactive: outcome [1] | Potency [2] | outcome [3] | outcome [4] | Potency [17] | outcome [6] | Potency [7] | Potency [18] | Potency [8] | Potency [12] | Potency [16]

O=C(O)[C@@H]1[C@H]2C[C@H]3c4[nH]c5ccccc5c4CCN3C[C@@H]2CC[C@@H]1O
inactive: fluorescence, % of fluorescein [1] -0.047% [at 18.6 µM] | fluorescence, % of fluorescent control [2] 4.98% [at 18.6 µM] | activity change [3] -0.0263% [at 18.6 µM] | fluorescence, % of fluorescent control [4] 0.0861% [at 18.6 µM] | fluorescence, % of fluorescent control [17] 4.25% [at 18.6 µM] | fluorescence, % of fluorescein control [6] 0.287% [at 18.6 µM] | fluorescence, % of fluorescent control [7] 5.05% [at 18.6 µM] | Potency [18] | Potency [19] | Potency [8] | Potency [10] | Potency [12] | Potency [13] | Potency [15] | Potency [16] | Potency [20]
